# Test results reported in PubChem BioAssay (NCATS).
# Unmarked numbers belong to inactive results. The rule behind the calls is not given here.
# Tested on: HIV-1 nucleocapsid protein NCp7 (binding to TG oligonucleotide)
# Experiment: HIV Nucleocapsid (AID 346);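 note: potency is for inhibitors that block NC binding and lower polarization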
# Settings: HIV-1 NC / fluorescein-TGTGTGTG probe, fluorescence polarization
# How it was run: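 Inhibition of nucleocapsid binding to single-stranded 5'-TGTGTGTG probe (10 nM) was measured by fluorescence polarization after 1 hr at room temperature with 100 nM protein under high-salt, zinc-containing, reducing conditions.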
# Potency is the fitted concentration of half-maximal effect.
row,SMILES,Potency [µM]
1,O=C(c1ccco1)N1CCC[C@@]2(CCN(c3ccccn3)C2)C1,> 20
2,Cn1cccc1C(=O)N1CCC2(CC1)CCN(c1ccc(-c3ccccc3)cc1)CC2,> 20
3,Cc1ccccc1-c1ccc2ncnc(N3CCOCC3)c2c1,> 20
4,COc1ccccc1CN1CCC2(CC1)CCN(C(=O)c1cccn1C)CC2,> 20
5,CC(=O)NCCNc1nc(-c2ccccc2CN(C)C)nc2ccccc12,> 20
6,Cn1cccc1C(=O)N1CCC[C@@]2(CCN(c3ccccn3)C2)C1,> 20
7,Cc1nc2cnc(N(C)C)nc2n(CCC#N)c1=O,> 20
8,COc1cccc(Cn2c(=O)c(-c3cccc(Cl)c3)nc3cncnc32)c1,> 20
9,O=C(Oc1ccccc1)N1CCC2(CC1)CN(c1ccccn1)C2,> 20
10,c1ccc(-c2ccc(N3CC4(CCNCC4)C3)cc2)cc1,> 20
11,CN1CCN(c2ncc3nc(CCc4ccccc4)c(=O)n(Cc4cccs4)c3n2)CC1,> 20
12,COc1ccc(Oc2ncc3ncc(=O)n(-c4ccc(OC)cc4)c3n2)cc1,> 20
13,O=c1c(-c2ccc(F)cc2)nc2cnc(N3CCNCC3)nc2n1Cc1ccc(F)cc1,> 20
14,COCC(=O)N1CCC2(CCCN(c3ncccn3)C2)CC1,> 20
15,COCC(=O)N1CCC2(CCN(Cc3ccc(C#N)cc3)CC2)CC1,> 20
16,CS(=O)(=O)N1CCC2(CCCN(Cc3cc(C(F)(F)F)cc(C(F)(F)F)c3)C2)CC1,> 20
17,O=C(c1cccc(F)c1)N1CCC2(CCN(Cc3ccccc3)CC2)CC1,> 20
18,Clc1ccccc1-c1nccc(NCc2ccccc2)n1,> 20
19,Cc1noc(C)c1-c1nccc(N(C)Cc2ccco2)n1,> 20
20,COCC(=O)N1CCC2(CCCN(c3ccccn3)C2)CC1,> 20

row,SMILES,Potency [µM]
1,COc1ccccc1-c1cncnc1NCCNC(C)=O,> 20
2,COCCNc1ncnc2ccc(-c3ccoc3)cc12,> 20
3,COc1cccc(-c2nc(N3CCN(C)CC3)c3ccccc3n2)c1,> 20
4,N#Cc1cccc(-c2ccc3ncnc(NCc4cccs4)c3c2)c1,> 20
5,Cc1noc(C)c1C(=O)N1CCC2(CCN(Cc3ccc(C#N)cc3)CC2)CC1,> 20
6,O=C(Nc1ccccc1)N1CC[C@@]2(CCCN(C(=O)c3cnccn3)C2)C1,> 20
7,COc1cccc(Cn2c(=O)c(-c3cccc(C#N)c3)nc3cnc(N4CCOCC4)nc32)c1,> 20
8,CN1CCN(c2ncc3nc(-c4cc(F)cc(F)c4)c(=O)n(-c4ccccc4)c3n2)CC1,> 20
9,COCCn1c(=O)c(C)nc2cnc(N3CCN(C)CC3)nc21,> 20
10,CCNc1ncc2nc(-c3ccc(OC)cc3)c(=O)n(C)c2n1,> 20
11,COc1ccc(NC(=O)N2CCC3(CC2)CCN(C(=O)c2ccncc2)CC3)cc1,> 20
12,CN1CC[C@@]2(CCCN(S(=O)(=O)c3ccccc3)C2)C1,> 20
13,Cc1cnc(CNc2ccnc(-c3ccccc3Cl)n2)cn1,> 20
14,c1ccc(CNc2ncnc3ccc(-c4cccnc4)cc23)cc1,> 20
15,c1cncc(CNc2nc(-c3cccnc3)nc3ccccc23)c1,> 20
16,COc1ccccc1-c1cc(-n2ccnc2)ncn1,> 20
17,COc1cccc(-c2cc(N(C)Cc3ccco3)ncn2)c1,> 20
18,O=c1c(-c2cccs2)nc2cnc(N3CCOCC3)nc2n1Cc1cccs1,> 4
19,COc1ccccc1-c1cncnc1NCCN1CCOCC1,> 20
20,COCCn1c(=O)c(CCc2ccccc2)nc2cnc(Oc3ccc(OC)cc3)nc21,> 20
